Laboratory results reported in PubChem BioAssay.
Values without a mark were called inactive. For part of these data: Measured potencies and affinities stand elsewhere. Active and inactive are the calls of the source. Unless noted, the rule behind the calls is not given here.

Key:
[1] = antimalarial activity against Dd2 strain (AID 2302;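 active = growth inhibition above 50% at the single 2 µM test dose, taken to imply half-maximal potency below 2 µM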;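 note: 0% = DMSO untreated growth and 100% = chloroquine plus artemisinin killed control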); conditions: P. falciparum Dd2 in RBCs, LDH growth readout, 72 h; at 2 µM; active compounds read high
[2] = human hepatoma cell viability loss – ATP luminescence, cytotoxicity control for P. falciparum antimalarial project, primary screen (AID 2303;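 active = inhibition above 50%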;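 note: 0% = DMSO wells and 100% = digitonin-killed cells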); conditions: HepG2 viability, 24-48 h, at 10 µM, active compounds read high
[3] = biological target: L-lactate dehydrogenase (Plasmodium falciparum (isolate CDC / Honduras)) (UniProt Q27743); assay: PfLDH activity inhibition – cell lysate, 3D7 strain, counter-screen for P. falciparum growth inhibition project (AID 2304);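 note: 0% = vehicle and 100% = reference inhibitor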; conditions: P. falciparum 3D7 crude extract, LDH APAD/NBT absorbance; at 2 µM; active compounds read high
[4] = inhibition of 3D7 malaria parasite growth – strain 3D7 (AID 2306);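 note: 0% = DMSO wells and 100% = chloroquine plus artemisinin control wells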; conditions: P. falciparum 3D7 erythrocytic growth, LDH absorbance, 72 h; at 2 µM; active compounds read high
[5] = biological target: Calcium-dependent protein kinase 1 (Plasmodium falciparum (isolate 3D7)) (UniProt P62344); assay: PfCDPK1 kinase inhibitors, biochemical, TCAMS library (AID 1159585; cut-off not given, nearly all actives have IC50 up to about 0.98 µM;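 note: inhibitors leave more ATP so luminescence rises with inhibition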); conditions: recombinant PfCDPK1, Kinase-Glo ATP depletion luminescence
[6] = biological target: Plasmodium falciparum protein kinase 6 (PK6, PF3D7_1337100) (UniProt Q8IDW1); assay: PfPK6 kinase inhibitors, biochemical, TCAMS library (AID 1159586); conditions: recombinant PfPK6, Kinase-Glo ATP depletion luminescence
[7] = biological target: Protein kinase 7 (PK7), Plasmodium falciparum 3D7 (PF3D7_0213400) (UniProt Q7YTF7); assay: inhibition of Plasmodium PK7 catalytic activity – biochemical, TCAMS antimalarial set, Kinase-Glo luminescence (AID 1159587); conditions: recombinant PfPK7, Kinase-Glo ATP depletion luminescence
[8] = biological target: Calcium-dependent protein kinase 4 (Plasmodium falciparum (isolate 3D7)) (UniProt Q8IBS5); assay: PfCDPK4 kinase inhibitors, biochemical, TCAMS library (AID 1159588; cut-off not given, nearly all actives have IC50 up to about 0.91 µM); conditions: recombinant PfCDPK4, Kinase-Glo ATP depletion luminescence
Calcium-dependent protein kinase 4 (Plasmodium falciparum (isolate 3D7)), sequence (Q8IBS5 whole entry, looked up): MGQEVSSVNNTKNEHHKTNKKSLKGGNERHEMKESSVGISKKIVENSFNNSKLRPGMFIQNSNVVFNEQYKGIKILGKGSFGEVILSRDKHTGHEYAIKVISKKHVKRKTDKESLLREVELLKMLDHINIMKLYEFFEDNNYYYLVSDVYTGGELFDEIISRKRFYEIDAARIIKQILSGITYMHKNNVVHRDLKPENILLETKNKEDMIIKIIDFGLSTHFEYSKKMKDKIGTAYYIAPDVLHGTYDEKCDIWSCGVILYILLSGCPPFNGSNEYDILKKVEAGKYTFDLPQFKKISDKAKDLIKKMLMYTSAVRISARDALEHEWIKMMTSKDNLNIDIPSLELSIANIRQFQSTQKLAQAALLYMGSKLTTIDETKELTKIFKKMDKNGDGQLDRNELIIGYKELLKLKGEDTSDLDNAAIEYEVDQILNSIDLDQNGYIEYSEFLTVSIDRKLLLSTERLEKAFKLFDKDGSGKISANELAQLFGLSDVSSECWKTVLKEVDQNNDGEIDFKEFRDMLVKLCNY

L-lactate dehydrogenase (Plasmodium falciparum (isolate CDC / Honduras)), sequence (Q27743 whole entry, looked up): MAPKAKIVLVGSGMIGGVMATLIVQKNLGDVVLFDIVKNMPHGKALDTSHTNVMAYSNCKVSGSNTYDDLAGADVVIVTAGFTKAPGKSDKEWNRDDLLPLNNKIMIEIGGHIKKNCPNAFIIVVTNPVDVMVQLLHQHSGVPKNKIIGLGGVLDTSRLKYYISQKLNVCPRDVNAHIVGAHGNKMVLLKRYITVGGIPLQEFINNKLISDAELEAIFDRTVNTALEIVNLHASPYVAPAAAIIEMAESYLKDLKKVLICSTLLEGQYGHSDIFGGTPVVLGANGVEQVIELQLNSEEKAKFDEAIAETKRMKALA
Plasmodium falciparum protein kinase 6 (PK6, PF3D7_1337100), sequence (Q8IDW1 1-305): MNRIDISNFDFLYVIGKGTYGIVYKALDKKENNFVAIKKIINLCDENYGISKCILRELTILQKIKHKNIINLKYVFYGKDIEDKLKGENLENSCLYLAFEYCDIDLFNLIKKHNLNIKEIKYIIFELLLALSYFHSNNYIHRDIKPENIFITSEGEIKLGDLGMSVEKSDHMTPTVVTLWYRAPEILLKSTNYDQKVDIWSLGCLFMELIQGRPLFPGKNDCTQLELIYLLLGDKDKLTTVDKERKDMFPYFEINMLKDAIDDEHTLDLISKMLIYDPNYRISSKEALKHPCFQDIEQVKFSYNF
Protein kinase 7 (PK7), Plasmodium falciparum 3D7 (PF3D7_0213400), sequence (Q7YTF7 1-343): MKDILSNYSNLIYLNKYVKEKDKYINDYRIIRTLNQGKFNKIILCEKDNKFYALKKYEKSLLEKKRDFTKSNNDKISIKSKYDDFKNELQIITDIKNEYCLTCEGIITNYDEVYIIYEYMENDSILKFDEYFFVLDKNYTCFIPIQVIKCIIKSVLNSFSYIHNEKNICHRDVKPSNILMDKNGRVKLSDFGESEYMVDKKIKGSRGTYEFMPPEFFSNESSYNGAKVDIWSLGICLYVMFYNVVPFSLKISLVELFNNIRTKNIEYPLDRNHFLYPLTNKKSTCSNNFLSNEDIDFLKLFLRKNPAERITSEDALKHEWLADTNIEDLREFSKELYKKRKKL
Calcium-dependent protein kinase 1 (Plasmodium falciparum (isolate 3D7)), sequence (P62344 whole entry, looked up): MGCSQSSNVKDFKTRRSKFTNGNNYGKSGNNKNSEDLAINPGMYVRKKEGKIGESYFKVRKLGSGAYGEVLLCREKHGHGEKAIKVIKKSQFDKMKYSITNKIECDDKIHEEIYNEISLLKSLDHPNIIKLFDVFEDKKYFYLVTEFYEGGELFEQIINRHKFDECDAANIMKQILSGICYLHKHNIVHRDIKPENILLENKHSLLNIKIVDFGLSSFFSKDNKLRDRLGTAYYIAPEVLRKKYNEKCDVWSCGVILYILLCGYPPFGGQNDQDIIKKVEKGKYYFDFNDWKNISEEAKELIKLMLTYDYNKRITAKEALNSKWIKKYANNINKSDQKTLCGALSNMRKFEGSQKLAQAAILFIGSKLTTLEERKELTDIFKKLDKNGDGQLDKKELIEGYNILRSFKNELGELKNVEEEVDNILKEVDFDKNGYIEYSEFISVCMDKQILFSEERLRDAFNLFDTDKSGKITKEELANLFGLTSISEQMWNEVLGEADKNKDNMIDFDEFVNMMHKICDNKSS

Row | Compound | growth inhibition [1] | inhibition [2] | inhibition [3] | growth inhibition [4] | outcome [5] | outcome [6] | outcome [7] | outcome [8]
1 | Cc1nc2nc(N)nc(N)c2c(C)c1Cc1ccccc1Cl | -2% | 63% (active) | -3% | 93% (active) | inactive | inactive | inactive | inactive
2 | CCCCCn1c(Sc2ccc(C#N)c([N+](=O)[O-])c2)nnc1-c1ccc(OC)cc1 | 44% | 8% | 4% | 88% (active) | inactive | inactive | inactive | inactive
3 | CN1CCN(Cc2cccc(-c3ccc4c(Nc5ccc(F)cc5Cl)ccnc4c3)c2)CC1 | 100% (active) | 20% | -1% | 101% (active) | inactive | inactive | inactive | inactive
4 | COc1ccc(-c2nc(NC(=O)CS(=O)(=O)c3ccc(F)cc3)sc2C)cc1 | 99% (active) | 20% | -3% | 100% (active) | inactive | inactive | inactive | inactive
5 | Cc1nc(N/C=C/c2ccc(O)cc2)cc(N2CCCC2)n1 | 54% (active) | -11% | -2% | 93% (active) | inactive | inactive | inactive | inactive
6 | CN(C)CCOc1cc(NC(=O)Nc2ccc3c(c2)CCCC3=O)ccc1I | 31% | 29% | -5% | 94% (active) | inactive | inactive | inactive | inactive
7 | COc1cc(NCC(O)CNc2cc(OC)c3ccccc3n2)nc2ccccc12 | 93% (active) | 42% | 5% | 100% (active) | inactive | inactive | inactive | inactive
8 | COc1ccc(NC(=O)N2CCCN(CCCCCNC(=O)/C=C/c3ccc(C(F)(F)F)cc3)CC2)cc1Cl | -5% | 21% | 4% | 93% (active) | inactive | inactive | inactive | inactive
9 | c1ccc(CN2CCC(Nc3ccc(-c4cn[nH]c4-c4ccccn4)nc3)CC2)cc1 | 23% | 1% | -5% | 97% (active) | inactive | inactive | inactive | inactive
10 | COc1ccc(-c2cccc(NC(=O)c3cccc(Cl)c3)c2)cc1CNC(C)C | 8% | 15% | -2% | 102% (active) | inactive | inactive | inactive | inactive
11 | O=S(=O)(NCCN1CCCC1)c1ccc(-c2cccc(CNC3Cc4ccccc4C3)c2)cc1 | 57% (active) | 55% (active) | -6% | 99% (active) | inactive | inactive | inactive | inactive
12 | CC(=O)Nc1ccc(S(=O)(=O)Nc2c(C)cc(Cc3cnc(N)nc3N)cc2C)cc1 | -1% | 6% | 5% | 94% (active) | inactive | inactive | inactive | inactive
13 | Cc1ccc(Nc2ccnc3ccc(C(F)(F)F)cc23)cc1O | 69% (active) | 23% | -6% | 102% (active) | inactive | inactive | inactive | inactive
14 | CC(C)Nc1cc(C(=O)N[C@@H](Cc2ccccc2)[C@H](O)CNC(C)(C)c2cccc(C(F)(F)F)c2)cc(N2CCCCS2(=O)=O)c1 | 98% (active) | 9% | 2% | 98% (active) | inactive | inactive | inactive | inactive
15 | Cn1cncc1C(=O)Nc1cccc(-c2ccc(-c3nc4ccc(F)cc4[nH]3)cc2)c1 | 31% | -1% | -2% | 101% (active) | inactive | inactive | inactive | inactive
16 | FC(F)(F)c1ccc2c(C=Cc3ccncc3)c[nH]c2c1 | 76% (active) | -12% | -2% | 98% (active) | inactive | inactive | inactive | inactive
17 | O=C(NCc1ccc(F)cc1)Nc1ccc(-c2cccc(-c3nc4ccc(C(F)(F)F)cc4[nH]3)c2)cc1 | 92% (active) | 41% | 3% | 101% (active) | inactive | inactive | inactive | inactive
18 | COc1ccc(-c2cccc(NC(=O)c3ccc(C#N)cc3)c2)cc1CN1CCN(C)CC1 | 2% | 24% | -3% | 93% (active) | inactive | inactive | inactive | inactive
19 | Cc1cccc(/C=C/C(=O)NC2CCC(N3CCC(c4ccccc4C)CC3)CC2)c1 (configuration not stated) | 20% | 67% (active) | -3% | 92% (active) | inactive | inactive | inactive | inactive
20 | CC(=O)c1c(Cc2cccc(C(F)(F)F)c2)c[nH]c1C | 92% (active) | 6% | 7% | 94% (active) | inactive | inactive | inactive | inactive

Row | Compound | growth inhibition [1] | inhibition [2] | inhibition [3] | growth inhibition [4] | outcome [5] | outcome [6] | outcome [7] | outcome [8]
21 | COc1ccc(NC(=O)C2c3ccccc3C(=O)N(C3CCCC3)C2c2cccs2)cc1OC (configuration not stated) | 96% (active) | -5% | -2% | 90% (active) | inactive | inactive | inactive | inactive
22 | CN1CCN(c2cccc(NC(=O)c3ccc(-c4ccc(C#N)cc4)cc3)c2)CC1 | 7% | 31% | 2% | 84% (active) | inactive | inactive | inactive | inactive
23 | COc1c(OC)c(OC)c2ccccc2c1CNCCCCCCNCc1c(OC)c(OC)c(OC)c2ccccc12 | 71% (active) | 99% (active) | 3% | 100% (active) | inactive | inactive | inactive | inactive
24 | COc1cc(Cc2cnc(N)nc2N)ccc1OCc1ccc(NC(C)=O)cc1 | 0% | 9% | -6% | 98% (active) | inactive | inactive | inactive | inactive
25 | COc1ccccc1C(=O)N1CCN(Cc2cccs2)CC1 | 1% | 87% (active) | -1% | 96% (active) | inactive | inactive | inactive | inactive
26 | c1ccc2c(CNCCCCCCNCc3c(OCC4CC4)ccc4ccccc34)c(OCC3CC3)ccc2c1 | 97% (active) | 100% (active) | -8% | 93% (active) | inactive | inactive | inactive | inactive
27 | Fc1ccc2nc(-c3cccc(-c4ccc(CN5CCC(CCN6CCCCC6)CC5)cc4)c3)[nH]c2c1 | 100% (active) | 91% (active) | -2% | 101% (active) | inactive | inactive | inactive | inactive
28 | O=C(Nc1cccc(-c2ccc(-c3nc4ccccc4[nH]3)cc2)c1)c1csnn1 | 21% | 31% | 0% | 91% (active) | inactive | inactive | inactive | inactive
29 | CS(=O)(=O)N(CC(O)Cn1c2ccc(Cl)cc2c2cc(Cl)ccc21)c1ccccc1 (configuration not stated) | 98% (active) | 2% | 0% | 101% (active) | inactive | inactive | inactive | inactive
30 | COc1ccccc1-c1cccc(Nc2c(Nc3ccc(Cl)cc3)c(=O)c2=O)c1 | 47% | 20% | 0% | 81% (active) | inactive | inactive | inactive | inactive
31 | COc1ccc2nc3ccccc3c(NCCN3CCN(C)CC3)c2c1 | 10% | 11% | 1% | 81% (active) | inactive | inactive | inactive | inactive
32 | CC1(C)N=C(N)N=C(N)N1OCc1cc2ccccc2cc1CON1C(N)=NC(N)=NC1(C)C | 51% (active) | 0% | -5% | 92% (active) | inactive | inactive | inactive | inactive
33 | Cn1cc(C2CCN(CCCCNC(=O)c3ccc(-c4ccc(C(F)(F)F)cc4)c(CO)c3)CC2)c2ccccc21 | 16% | 67% (active) | -1% | 88% (active) | inactive | inactive | inactive | inactive
34 | COc1c(C2=CCN(CCCCNC(=O)c3ccc(-c4ccc(C#N)cc4)cc3)CC2)ccc2c1CCCC2 | 82% (active) | 44% | 7% | 94% (active) | inactive | inactive | inactive | inactive
35 | Cc1c(C)c2c(c(C)c1O)CC[C@@](C)(C(=O)N1CCC(CCN3CCC(c4c[nH]c5ccccc45)CC3)CC1)O2 | 91% (active) | 37% | 6% | 98% (active) | inactive | inactive | inactive | inactive
36 | CCCCCCN=C(N)c1ccc(OCCCCCOc2ccc(C(N)=NCCCCCC)cc2)cc1 | 98% (active) | 55% (active) | -8% | 97% (active) | inactive | inactive | inactive | inactive
37 | CCCNCc1ccc(-c2ccc(CN(CCOC)C(=O)CC3CCCC3=O)cc2)nc1 (configuration not stated) | 9% | 5% | 3% | 93% (active) | inactive | inactive | inactive | inactive
38 | O=C(c1ccc([N+](=O)[O-])o1)N1CCN(c2nc3c(F)cc(F)cc3s2)CC1 | 86% (active) | -7% | -4% | 93% (active) | inactive | inactive | inactive | inactive
39 | CC(C)(C)OC(=O)N1CCC(C2CCN(C(=O)OC(C)(C)C)CC2)CC1 | 28% | -6% | 1% | 86% (active) | inactive | inactive | inactive | inactive
